From PubChem BioAssay

molecular target: PEG-3 (UniProt Q6IN02); experiment: Peg3 promoter luciferase inhibitors, potency, dose response, cell-based, HeLa, CREF/GAPDH counter-screen panel (AID 624167); details: CREF/GAPDH counter-screens; HeLa PEG-Prom luciferase reporter, overnight, run 1, dose range 1, at 100 µM (top of the series) unless noted
Sequence (Q6IN02 whole entry, looked up): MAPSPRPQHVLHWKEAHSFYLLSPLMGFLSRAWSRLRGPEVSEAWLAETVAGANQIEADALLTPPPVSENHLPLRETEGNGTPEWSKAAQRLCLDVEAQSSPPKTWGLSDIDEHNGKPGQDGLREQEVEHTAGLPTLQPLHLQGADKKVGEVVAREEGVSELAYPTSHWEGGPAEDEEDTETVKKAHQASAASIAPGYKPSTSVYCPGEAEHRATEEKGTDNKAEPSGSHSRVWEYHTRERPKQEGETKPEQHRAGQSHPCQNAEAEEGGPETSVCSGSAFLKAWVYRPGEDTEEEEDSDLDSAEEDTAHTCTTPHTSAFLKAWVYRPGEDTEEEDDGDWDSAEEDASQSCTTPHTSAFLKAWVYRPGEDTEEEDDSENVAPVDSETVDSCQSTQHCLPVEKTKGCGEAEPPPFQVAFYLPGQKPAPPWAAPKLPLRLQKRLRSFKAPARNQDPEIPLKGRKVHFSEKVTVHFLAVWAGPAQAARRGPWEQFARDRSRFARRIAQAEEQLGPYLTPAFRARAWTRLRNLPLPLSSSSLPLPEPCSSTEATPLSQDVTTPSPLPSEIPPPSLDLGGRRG

Row | SMILES | inhibition [%]
1 | O/N=C(\c1ccc(Cl)cc1Cl)c1ncc(C(F)(F)F)cc1Cl | 86
2 | CCOC(=O)c1c(NC(C)=O)sc2c(OCC(O)CN(CC)CC)c(Br)ccc12 (stereo not given) | 102
3 | c1ccc(CCNc2nc(-c3ccncc3)nc3ccccc23)cc1 | 52.1
4 | O=C(O)CN1C(=O)/C(=C\c2ccccc2OCc2ccc(Cl)cc2Cl)SC1=S | 102
5 | COc1ccccc1CN(C)C(=O)c1cc(-c2cccs2)nc2ccccc12 | 99
6 | CN(C)CCNc1ccc2nnn3c4ccc(O)cc4c(=O)c1c23 | 102
7 | CCOc1cc(CNCCCN2CCOCC2)ccc1OCC(=O)Nc1cccc2ccccc12 | 100
8 | Cc1ccc(-c2cc(C(=O)Nc3nccs3)c3ccccc3n2)c(C)c1 | 34
9 | Cc1ccc2[nH]c(=O)c(C3C(C#N)=C(N)Oc4c3ccc3cccnc43)cc2c1 (stereo not given) | 99.2
10 | Oc1cccc(C(Nc2nccs2)c2ccc3cccnc3c2O)c1 (stereo not given) | 97.4
11 | COc1ccc(NC(=O)Nc2nc(C(N)C3CCCCC3)cs2)cc1 (stereo not given) | 101
12 | O=S(=O)(Nc1cccc2ncccc12)c1cccs1 | 94.5
13 | OCCNCc1cc(Br)ccc1OCc1ccc(Cl)cc1Cl | 101
14 | Cc1ccc(C(=O)N/C(=C\c2ccc(-c3cccc([N+](=O)[O-])c3)o2)C(=O)NCCCN(C)C)cc1 | 102
15 | CCc1nc(Nc2ccc(N3CCN(C(C)=O)CC3)cc2)c2oc3ccccc3c2n1 | 101
16 | COc1cc(-c2cc(C(=O)N(C)Cc3ccccc3)c3ccccc3n2)cc(OC)c1OC | 79.4
17 | OC[C@@H]1[C@@H](c2ccc(Cl)cc2)C(c2cccc(Cl)c2)=NN1c1ccccc1 | 102
18 | CC(=O)Nc1cccc(-c2cc(NC=O)c3ncc(-c4ccc(C(C)=O)cc4)n3c2)c1 | 12.8
19 | COc1cc(/C=C/c2ccc3cccc(O)c3n2)ccc1O | 92.4
20 | CCOc1ccc2[nH]c3c(NCCc4ccc(OC)c(OC)c4)ncnc3c2c1 | 99

Row | SMILES | inhibition [%]
21 | COc1cc2c(cc1OC)CN(c1nc(-c3cccnc3)nc3ccccc13)CC2 | 95.5
22 | Oc1ccc(C23CCCC2C2(CCCC2)c2ccc(O)cc2O3)c(O)c1 (stereo not given) | 99.4
23 | CC(=O)c1ccc(Nc2nc(C(N)Cc3ccc(Cl)cc3)cs2)cc1 (stereo not given) | 99.5
24 | Oc1[nH]c2ccc(Br)cc2c1N=NC(=S)Nc1ccc(F)cc1 | 89.9
25 | CS(=O)(=O)c1ccc(C(=O)NCCN2C(=O)S/C(=C\c3cccnc3)C2=O)cc1[N+](=O)[O-] | 102
26 | COc1ccc(CN2CCN(C(=O)c3cc(-c4cccnc4)nc4ccc(Cl)cc34)CC2)c(OC)c1OC | 74.9
27 | CC1(Cc2ccc(Cl)c(Cl)c2)C(=O)Nc2ccc(S(=O)(=O)NC3CCCCC3)cc21 (stereo not given) | 92.8
28 | Fc1ccc([C@@H]2CCNC[C@H]2COc2ccc3c(c2)OCO3)cc1 | 102
29 | O=S(=O)(NC1CC(NS(=O)(=O)OCC(Cl)(Cl)Cl)C2CCCCC12)OCC(Cl)(Cl)Cl (stereo not given) | 102
30 | COc1ccc2c(c1)[nH]c1c(=O)n(/N=C/C3C(C)C=C(C)CC3C)c(=O)[nH]c12 (stereo not given) | -108
31 | CCN(CC)CCCCNc1ncc2cc(-c3cc(OC)cc(OC)c3)c(NC(=O)NC(C)(C)C)nc2n1 | 97.1
32 | CC(=O)c1ccc(Nc2cc(C)nc3ccc(C)cc23)cc1 | 99.2
33 | CN(C)C=NC(=O)c1[nH]c2ccc(Cl)cc2c1-c1ccccc1 | 98.6
34 | CCN1CCN(Cc2c(O)ccc3c2O/C(=C\C=C\c2ccccc2)C3=O)CC1 | 99.1
35 | CC(C)c1ccc(NC(=O)Nc2nc(C(C)N)cs2)cc1 (stereo not given) | 100
36 | COc1cc(OC)c(OC)cc1CCC(C)NCCC(c1ccccc1)c1ccccc1 (stereo not given) | 100
37 | CCCOC(=O)c1cccc(Nc2nc(-c3cccnc3)nc3ccccc23)c1 | 99
38 | CSc1ccc2c(c1)C(N1CCN(C)CC1)Cc1ccccc1S2 (stereo not given) | 102
39 | CCN1CCCC1CN(Cc1cc2ccc(C)cc2[nH]c1=O)C(=S)Nc1ccc(OC)cc1 (stereo not given) | 102
40 | O=S(=O)(/N=C(/Sc1ccccc1)c1ccccc1)c1ccccc1 | 102

molecular target: PEG-3 (UniProt Q6IN02); experiment: as above; details: CREF/GAPDH counter-screens; HeLa PEG-Prom luciferase reporter, overnight, run 2, dose range 1, at 100 µM (top of the series) unless noted

Row | SMILES | inhibition [%]
41 | O/N=C(\c1ccc(Cl)cc1Cl)c1ncc(C(F)(F)F)cc1Cl | 97.3
42 | CCOC(=O)c1c(NC(C)=O)sc2c(OCC(O)CN(CC)CC)c(Br)ccc12 (stereo not given) | 98.6
43 | c1ccc(CCNc2nc(-c3ccncc3)nc3ccccc23)cc1 | 47.8
44 | O=C(O)CN1C(=O)/C(=C\c2ccccc2OCc2ccc(Cl)cc2Cl)SC1=S | 99.9
45 | COc1ccccc1CN(C)C(=O)c1cc(-c2cccs2)nc2ccccc12 | 98.8
46 | CN(C)CCNc1ccc2nnn3c4ccc(O)cc4c(=O)c1c23 | 98
47 | CCOc1cc(CNCCCN2CCOCC2)ccc1OCC(=O)Nc1cccc2ccccc12 | 101
48 | Cc1ccc(-c2cc(C(=O)Nc3nccs3)c3ccccc3n2)c(C)c1 | 56.2
49 | Cc1ccc2[nH]c(=O)c(C3C(C#N)=C(N)Oc4c3ccc3cccnc43)cc2c1 (stereo not given) | 98.6
50 | Oc1cccc(C(Nc2nccs2)c2ccc3cccnc3c2O)c1 (stereo not given) | 98.7
51 | COc1ccc(NC(=O)Nc2nc(C(N)C3CCCCC3)cs2)cc1 (stereo not given) | 99
52 | O=S(=O)(Nc1cccc2ncccc12)c1cccs1 | 96.5
53 | OCCNCc1cc(Br)ccc1OCc1ccc(Cl)cc1Cl | 101
54 | Cc1ccc(C(=O)N/C(=C\c2ccc(-c3cccc([N+](=O)[O-])c3)o2)C(=O)NCCCN(C)C)cc1 | 98.8
55 | CCc1nc(Nc2ccc(N3CCN(C(C)=O)CC3)cc2)c2oc3ccccc3c2n1 | 99.9
56 | COc1cc(-c2cc(C(=O)N(C)Cc3ccccc3)c3ccccc3n2)cc(OC)c1OC | 94.8
57 | OC[C@@H]1[C@@H](c2ccc(Cl)cc2)C(c2cccc(Cl)c2)=NN1c1ccccc1 | 101
58 | CC(=O)Nc1cccc(-c2cc(NC=O)c3ncc(-c4ccc(C(C)=O)cc4)n3c2)c1 | 31.9
59 | COc1cc(/C=C/c2ccc3cccc(O)c3n2)ccc1O | 99.9
60 | CCOc1ccc2[nH]c3c(NCCc4ccc(OC)c(OC)c4)ncnc3c2c1 | 100

Row | SMILES | inhibition [%]
61 | COc1cc2c(cc1OC)CN(c1nc(-c3cccnc3)nc3ccccc13)CC2 | 99.1
62 | Oc1ccc(C23CCCC2C2(CCCC2)c2ccc(O)cc2O3)c(O)c1 (stereo not given) | 95.5
63 | CC(=O)c1ccc(Nc2nc(C(N)Cc3ccc(Cl)cc3)cs2)cc1 (stereo not given) | 98.2
64 | Oc1[nH]c2ccc(Br)cc2c1N=NC(=S)Nc1ccc(F)cc1 | 100
65 | CS(=O)(=O)c1ccc(C(=O)NCCN2C(=O)S/C(=C\c3cccnc3)C2=O)cc1[N+](=O)[O-] | 99.2
66 | COc1ccc(CN2CCN(C(=O)c3cc(-c4cccnc4)nc4ccc(Cl)cc34)CC2)c(OC)c1OC | 83
67 | CC1(Cc2ccc(Cl)c(Cl)c2)C(=O)Nc2ccc(S(=O)(=O)NC3CCCCC3)cc21 (stereo not given) | 95.4
68 | Fc1ccc([C@@H]2CCNC[C@H]2COc2ccc3c(c2)OCO3)cc1 | 101
69 | O=S(=O)(NC1CC(NS(=O)(=O)OCC(Cl)(Cl)Cl)C2CCCCC12)OCC(Cl)(Cl)Cl (stereo not given) | 99.2
70 | COc1ccc2c(c1)[nH]c1c(=O)n(/N=C/C3C(C)C=C(C)CC3C)c(=O)[nH]c12 (stereo not given) | -83.6
71 | CCN(CC)CCCCNc1ncc2cc(-c3cc(OC)cc(OC)c3)c(NC(=O)NC(C)(C)C)nc2n1 | 101
72 | CC(=O)c1ccc(Nc2cc(C)nc3ccc(C)cc23)cc1 | 102
73 | CN(C)C=NC(=O)c1[nH]c2ccc(Cl)cc2c1-c1ccccc1 | 96.5
74 | CCN1CCN(Cc2c(O)ccc3c2O/C(=C\C=C\c2ccccc2)C3=O)CC1 | 101
75 | CC(C)c1ccc(NC(=O)Nc2nc(C(C)N)cs2)cc1 (stereo not given) | 98.9
76 | COc1cc(OC)c(OC)cc1CCC(C)NCCC(c1ccccc1)c1ccccc1 (stereo not given) | 96.7
77 | CCCOC(=O)c1cccc(Nc2nc(-c3cccnc3)nc3ccccc23)c1 | 101
78 | CSc1ccc2c(c1)C(N1CCN(C)CC1)Cc1ccccc1S2 (stereo not given) | 98.9
79 | CCN1CCCC1CN(Cc1cc2ccc(C)cc2[nH]c1=O)C(=S)Nc1ccc(OC)cc1 (stereo not given) | 99.5
80 | O=S(=O)(/N=C(/Sc1ccccc1)c1ccccc1)c1ccccc1 | 101
